Reference: PubChem BioAssay (NCI)
This is part of a sample that, as a whole, favours compounds with a hit. Of some 79,000 tested, about 15% had one in any assay. Activity calls are given as the source filed them. Rule as the data show it: active = growth inhibition above about 70%; inactive = the rest.

Legend:
[1] = NCI Yeast Anticancer Drug Screen. Data for the rad50 strain (AID 155);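 also: 0% = growth of vehicle-only cultures of the same strain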; details: S. cerevisiae rad50 strain growth inhibition; at 50.0 µM; stronger effect = higher value
Method in brief: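 DNA repair mutant yeast, compound exposure, growth read-out; inhibition is taken relative to vehicle.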

[2] = NCI Yeast Anticancer Drug Screen. Data for the mec2-1 strain (AID 157); details: S. cerevisiae mec2-1 strain, at 50.0 µM, stronger effect = higher value
Method in brief: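 Yeast mec2-1 mutant treated with compound. Readout: growth inhibition vs vehicle controls.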

[3] = NCI Yeast Anticancer Drug Screen. Data for the sgs1 mgt1 strain (AID 161);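 also: 0% = growth of cultures given vehicle only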; details: S. cerevisiae sgs1 mgt1 strain, at 50.0 µM, stronger effect = higher value
Method in brief: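 Test agents were incubated with a DNA-repair-mutant yeast strain. Growth was then read and compared against vehicle-treated controls.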

[4] = NCI Yeast Anticancer Drug Screen. Data for the cln2 rad14 strain (AID 165);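 also: 0% = growth equal to vehicle treated cultures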; details: S. cerevisiae cln2 rad14 strain, at 50.0 µM, stronger effect = higher value
Method in brief: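 cln2 rad14 yeast strain; compound exposure; growth inhibition read vs vehicle controls.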

[5] = NCI Yeast Anticancer Drug Screen. Data for the bub3 strain (AID 167); details: S. cerevisiae bub3 mutant strain, at 50.0 µM, stronger effect = higher value
Method in brief: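 In this screen, a yeast mutant lacking normal mitotic checkpoint function is challenged with compound. Relative growth versus vehicle gives the inhibition value.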

[6] = NCI Yeast Anticancer Drug Screen. Data for the mlh1 rad18 strain (AID 175); details: S. cerevisiae mlh1 rad18 strain growth inhibition; at 50.0 µM; stronger effect = higher value
Method in brief: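 Yeast w/ defined DNA-repair lesions; compound exposure; growth vs vehicle controls → % inhibition.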

Measured: growth inhibition

COC(=O)C1(C(C)C(=O)c2ccc(Cl)cc2)NC(=S)NC(=O)C1C#N (stereo not drawn)
inactive: [1] 0.4% | [2] 6.05% | [3] -24.9% | [4] -0.8% | [5] -8.5% | [6] 12.7%

COc1ccc(-n2c(=O)c(N=Nc3ccc(Cl)cc3)c(O)n(-c3ccc(I)cc3)c2=S)cc1
inactive: [1] 49.8% | [2] 5.45% | [3] 33.4% | [4] -3.7% | [5] 0.8% | [6] 22.4%

CCOC(=O)c1ccc(NC(=O)Nc2ccc(F)c([N+](=O)[O-])c2)cc1
inactive: [1] 7.3% | [2] 46.1% | [3] 46.5% | [4] 7% | [5] 28.9% | [6] 23.6%

CN(C)c1cc2c(cc1N(C)C)-c1ccccc1C2
inactive: [1] 9.85% | [2] 6.5% | [3] 13.9% | [4] -0.2% | [5] 10.1% | [6] 28.9%

O=C(O)CCc1nc(-c2ccccc2-n2cccc2)no1
inactive: [1] -43.8% | [2] -36.1% | [3] -30.4% | [4] 38.2% | [5] -15.4% | [6] 8.2%

O=C1/C(=C/c2ccc(O)c(O)c2)CC/C1=C\c1ccc(O)c(O)c1
inactive: [1] -18.9% | [2] -23.9% | [3] -21% | [4] 10.9% | [5] -16.1% | [6] -22.6%

COc1ccc(C2OC2C(=O)c2ccccc2)cc1 (stereo not drawn)
inactive: [1] 6.75% | [2] 0.7% | [3] 19.4% | [4] -14.2% | [5] 12.3% | [6] -1.25%

COc1ccc(C(=O)O[C@@H]2CCN3CC[C@H](C)[C@H]23)cc1
inactive: [1] 7.4% | [2] -22.5% | [3] 7.3% | [4] 12.7% | [5] -6.35% | [6] -74.8%

COC(=O)N[C@H](C(=O)O)C(C)O[Si](C)(C)C(C)(C)C (stereo partly drawn)
inactive: [1] -16.2% | [2] -14% | [3] -52.6% | [4] 8.2% | [5] -33% | [6] -34.5%

CC(=O)OC1CCC2(C)C3=C(C(=O)CC2C1(C)C)C1(C)CCC(C(C)CCCC(C)C)C1(C)CC3 (stereo not drawn)
inactive: [1] 0.3% | [2] 1.6% | [3] -25.4% | [4] 3.15% | [5] 4.3% | [6] -0.6%

CC(=O)N(C(C)=O)n1c(Cc2ccc(Cl)cc2)nn(C(C)=O)c1=O
inactive: [1] 7.85% | [2] -15.1% | [3] -9.2% | [4] 4.5% | [5] 10.7% | [6] -7.6%

O=C(Nc1ccccc1)NC1CCCC1
inactive: [1] 4.65% | [2] 7.85% | [3] -1.8% | [4] -5.5% | [5] -12.2% | [6] -1.2%

CN1C(=O)Cn2c(n[nH]c(=O)c2=O)-c2cc(Cl)ccc21
inactive: [1] -22.4% | [2] 12.3% | [3] 10.3% | [4] -36.5% | [5] 12.9% | [6] 6.2%

CCCCCCCCCCCCCCC(CCCCCCCCCCCCCC)c1ccccc1
inactive: [1] 38.4% | [2] -1.25% | [3] 11.6% | [4] -29.4% | [5] -2.65% | [6] 12.2%

O=C(O)C(Cc1ccccc1)C(=O)O.[NH2-].[NH2-].[Pt+2]
inactive: [1] -11.7% | [2] -0.95% | [3] 10.9% | [4] 13.1% | [5] 1.25% | [6] 24.2%

NC(N)=NC(=S)Nc1ccc(Cl)cc1
inactive: [1] 21.6% | [2] 1.6% | [3] 7.55% | [4] -4% | [5] -15.7% | [6] 31.1%

Clc1ccccc1-c1c2ccccc2cc2ccc3ccccc3c12
inactive: [1] -6.75% | [2] -11.6% | [3] -3.85% | [4] -39.5% | [5] 18.9% | [6] -12.4%

OCCCNc1nc2cc(Br)ccc2c2ccc(Br)cc12
inactive: [1] 47.6% | [2] 4.75% | [3] 23.9% | [4] -3.65% | [5] 0.1% | [6] 19.1%

COc1cc(/C=C/C(=O)c2sc(-n3nc(-c4ccccc4)cc3-c3ccccc3)nc2C)ccc1O
inactive: [1] 6% | [2] -13.6% | [3] -34.4% | [4] 4.9% | [5] 26.4% | [6] -10%

N#Cc1ccc2ccccc2c1
inactive: [1] 4.65% | [2] -7% | [3] 3% | [4] -4.65% | [5] 10.7% | [6] -16.8%

COc1ccccc1C(=O)O
inactive: [1] -7.45% | [2] -16.8% | [3] -9.4% | [4] -1.75% | [5] -7.35% | [6] -5%

N#CC(=Nc1ccccc1N(C(=O)c1ccccc1)C(=O)c1ccccc1)c1ccccc1
inactive: [1] -21.3% | [2] -19.4% | [3] -30.4% | [4] 2.95% | [5] -51.5% | [6] -38.4%

NC(=O)CNC(=O)[C@@H]1C[C@@H](OCCC(=O)O)CN1C(=O)OCc1ccccc1
inactive: [1] -32.2% | [2] -8.75% | [3] -24.5% | [4] 4.1% | [5] 14.5% | [6] 4.95%

O=NN(Cc1ccccc1)NC(=O)c1ccccc1
inactive: [1] 6.2% | [2] 28.1% | [3] 8.9% | [4] -8.4% | [5] 20.9% | [6] 11.2%

O=c1c2c(ccc3ccccc32)oc2ccc3ccccc3c12
inactive: [1] 15% | [2] 1.45% | [3] -5.45% | [4] -45.1% | [5] -7.65% | [6] 16.4%

CCCCOC(=O)C(C)OP(=O)(OC(C)C(=O)OCCCC)OC(C)C(=O)OCCCC (stereo not drawn)
inactive: [1] -19.4% | [2] -5% | [3] 9.5% | [4] -26.1% | [5] -0.3% | [6] 16.2%

COc1cc(C2c3cc4c(c(OS(=O)(=O)O)c3CC3COC(=O)C32)OCO4)cc(OC)c1OC (stereo not drawn)
inactive: [1] 6.3% | [2] 3.5% | [3] -18.9% | [4] -14.4% | [5] 15% | [6] 7.4%

CC(=O)Oc1ccc2c(c1)c1c(OC(C)=O)c(N(C)C(C)=O)cc(OC(C)=O)c1n2C
inactive: [1] 22.4% | [2] -0.65% | [3] 3.85% | [4] 12.4% | [5] -3.7% | [6] 5.6%

COc1ccc2c(c1)OC(C)(C)C(c1ccccc1)=C2c1ccc(OCCN2CCCC2)cc1
active: [1] 99.6% | [2] 99.8% | [3] 99.9% | [4] 99.3% | [5] 99.3% | [6] 99.7%

O=C(O)C1C=CC2OC2C1C(=O)O (stereo not drawn)
inactive: [1] 2.9% | [2] -28.2% | [3] -5.95% | [4] -31.9% | [5] 1.1% | [6] 4.7%

CNc1ccc(C)cc1S(=O)(=O)c1ccccc1[N+](=O)[O-]
inactive: [1] 65.5% | [2] 42.5% | [3] 58.1% | [4] 29.2% | [5] 47.1% | [6] 16.1%

CCc1c(N)nc(=O)[nH]c1C(=O)O
inactive: [1] -4.9% | [2] -0.2% | [3] 10.1% | [4] -26.3% | [5] -26% | [6] -16.6%

N#C/C(=N\NC(=O)c1ccccc1)c1ccccc1
inactive: [1] 5.65% | [2] 4.9% | [3] -3.7% | [4] -32.5% | [5] -8.3% | [6] 3.5%

c1ccc(C(=C2CCCCCCCCCCCCC2)c2ccccc2)cc1
inactive: [1] -25.2% | [2] 2.9% | [3] -2.9% | [4] -2% | [5] 25% | [6] -24%

CCOC(=O)CN=C1NNS(=O)(=O)c2ccccc21
inactive: [1] 3.55% | [2] -17.4% | [3] -10.2% | [4] 28.4% | [5] -23.1% | [6] 6.35%

CN(C)c1nc(N)nc(CS)n1
inactive: [1] 10.8% | [2] 10.4% | [3] -9.05% | [4] 10.3% | [5] -4.15% | [6] -39.5%

CC1(C)C(=O)CC[C@]2(C)[C@H]3C(=O)C=C4[C@H]5C[C@@](C)(C(=O)O)CC[C@]5(C)CC[C@@]4(C)[C@]3(C)CC[C@@H]12
inactive: [1] -4.8% | [2] -5.95% | [3] -3.85% | [4] -16.1% | [5] 0.15% | [6] -0.95%

CN1CCC=C(C(C)(C)O)C1
inactive: [1] -3.55% | [2] -4.45% | [3] -15.7% | [4] 11.3% | [5] -0.6% | [6] 2.35%
